# Measurements taken from publication PMC4552634, “A New Set of Chemical Starting Points with Plasmodium falciparum Transmission-Blocking Potential for Antimalarial Drug Discovery” (PLoS ONE, 2015).
# Read-outs that look alike come from different tables or passages of the source. The whole screen tested about 13,000 compounds, of which about 3,200 (25%) showed an effect of 50% or more. The list shows a part of the results.
# Tested on: P. falciparum stage V gametocytes
# Design: BacTiter-Glo ATP luminescence viability of purified stage V gametocytes in 384-well plates, per cent inhibition versus DMSO
# Conditions: 48 h, 5 µM, inhibitor
SMILES,% Inhibition [%],% Inhibition (% Inhibition) [%]
CC(C)C[C@H](NC(=O)c1cc2ccccc2s1)C(=O)N[C@H]1CCN(Cc2ccc(OC[C@@H]3CCCN3C)c3ccccc23)C1 [TCMDC-140290],74.51,
O=C(N[C@@H](Cc1ccccc1)[C@H](O)CNC1CCc2ccccc2C1)c1cc(C2CCCC2)cc(N2CCCC2=O)c1 (stereo partly drawn) [TCMDC-134647],-1.727,
Cc1c(CNCCCNc2nc3cscc3[nH]2)sc(C(F)F)c1Br [TCMDC-141336],21.93,
COc1cccc2cc(C(=O)N[C@@H](CC(C)C)C(=O)NC3CC[C@@H](C)N(C(=O)Nc4ccncc4)CC3=O)oc12 (stereo partly drawn) [TCMDC-134320],-6.979,
CC(CN1CCN(C)CC1)C(=O)Nc1ccc(-c2ccc(-c3nc4ccc(C(F)(F)F)cc4[nH]3)cc2)cc1 (stereo not drawn) [TCMDC-137153],-5.664,
O=[N+]([O-])c1cc2c(cc1C=NNc1nc(Nc3ccccc3)nc(Nc3ccccc3)n1)OCO2 [TCMDC-124249],-0.02415,
Cc1nc(-c2nc(NCc3ccc4c(c3)OCO4)ncc2-c2ccsc2)sc1C [TCMDC-125358],15.74,
COc1ccc(Nc2ncc(OC)c(Nc3ccccc3C(N)=O)n2)cc1N1CCN(C)CC1 [TCMDC-134149],9.949,
O=C(O)C(F)(F)F.O=C1CCCN1CCCNCc1cccc(-c2ccc(-c3nc4cc(C(F)(F)F)ccc4[nH]3)s2)c1 [TCMDC-132757],-29.57,
CC(C)NCc1ccc(-c2cccc(NC(=O)c3cccc(Cl)c3)c2)cc1 [TCMDC-132642],18.79,
CCNc1cc(C(=O)N[C@@H](Cc2ccccc2)[C@H](O)CNCCc2cc(OC)cc(OC)c2)cc(N2CCCCS2(=O)=O)c1 [TCMDC-134842],28.85,
CC(CN1CCN(C)CC1)C(=O)Nc1ccc(-c2ccc(-c3nc4ccccc4[nH]3)s2)cc1 (stereo not drawn) [TCMDC-137140],86.65,
Cc1cccc2nc(-c3ccc(-c4cccc(CN5CCCCC5)c4)s3)[nH]c12.O=C(O)C(F)(F)F [TCMDC-133911],-13.55,
COc1ccc(Nc2cc(C)nc(Nc3ccc(NC(C)=O)cc3)n2)cc1 [TCMDC-124979],-41.12,
CC(C)Cc1cnc2nc(N)nc(N)c2c1 [TCMDC-137923],48.38,
COC(=O)c1cccc(CNCc2cccc(-c3ccc(-c4nc5ccccc5[nH]4)s3)c2)c1.O=C(O)C(F)(F)F [TCMDC-132944],-0.1401,
Clc1ccc2c(Cl)c(CNCCCNc3nc4ccccc4[nH]3)[nH]c2c1 [TCMDC-139967],-22.32,
O=C(NC1CCN(c2ccnc3cc(Cl)ccc23)C1)c1ccccc1F (stereo not drawn) [TCMDC-133660],-3.046,
NC1=NC(c2ccccc2)(c2ccccc2)C(=O)N1C1CCCCC1 [TCMDC-136761],-44.85,
CCn1c(CN2CCN(Cc3ccccc3)CC2)nc2cc(NC(=O)c3cccs3)ccc21 [TCMDC-125164],1.939,
COc1ccc2nccc(N3CCC(SCCNS(=O)(=O)c4ccc5c(c4)OCCO5)C3)c2n1 (stereo not drawn) [TCMDC-134549],-1.611,
NC1=NC(c2ccccc2)(c2cccc(O)c2)C(=O)N1CCCc1ccccc1 (stereo not drawn) [TCMDC-132352],,-21.91
C=C[C@]1(C)C[C@@H](OC(=O)NC(=O)CCCS(=O)(=O)c2nnc(C)s2)[C@]2(C)[C@H](C)CC[C@]3(CCC(=O)[C@H]32)[C@@H](C)[C@@H]1O [TCMDC-140927],24.97,

SMILES,% Inhibition [%],% Inhibition (% Inhibition) [%]
CNC(=O)c1ccccc1Nc1nc(Nc2cccnc2)ncc1C [TCMDC-134211],33.23,
CC1CN(Cc2cccc(F)c2)CCN1c1ccc(NC(=O)c2ccc(F)cc2)cc1 (stereo not drawn) [TCMDC-135017],-0.6551,
O=C(N[C@H]1CCN(Cc2ccc(OCCCN3CCCCC3)cc2)C1)c1ccc(Cl)c(Cl)c1 [TCMDC-141772],60,
CS(=O)(=O)c1ccc(-c2cncc(Cl)n2)cc1 [TCMDC-135191],20.05,
CN1CCC(Oc2cc(NC(=O)Nc3ccc(-c4ccncc4)c(Cl)c3)ccc2Cl)CC1 [TCMDC-139205],28.36,
CC(C)Cn1c(Sc2ccc(C#N)c([N+](=O)[O-])c2)nnc1-c1cccc(Cl)c1 [TCMDC-135580],40.84,
O=c1cc(NCCCNCc2ccc(Cl)c(Cl)c2)[nH]c2cc(Cl)ccc12 [TCMDC-139401],50.55,
COc1cccc2c(NCCNc3ccnc4c(OC)cccc34)ccnc12 [TCMDC-137880],30.12,
CN1CCc2cc(NS(=O)(=O)c3ccc(-c4ccc(Cl)cc4)cc3)c(OCCCN3CCCCC3)cc2CC1 [TCMDC-141754],108.9,
CC(=O)Nc1ccc(Nc2ncc([N+](=O)[O-])c(Nc3ccccc3C(N)=O)n2)cc1 [TCMDC-138731],-8.61,
CC(=O)Nc1ccc(CN2CCN(C(c3ccc(F)cc3)c3ccc(F)cc3)CC2)cc1 [TCMDC-124045],16.43,
CN1CCN(CC2(Nc3nccc(NCc4ccc(Cl)cc4Cl)n3)CCCCC2)CC1 [TCMDC-135114],73.23,
CC(C)(C)c1ccc(-c2csc(NC(=O)CC(c3ccccc3)c3ccccc3)n2)cc1 [TCMDC-124604],-3.611,
CCCCCCn1c(Sc2ccc(C#N)c([N+](=O)[O-])c2)nnc1-c1ccc(OC)cc1 [TCMDC-135604],12.04,
CC1CN(Cc2ccc(-c3ccc(-c4nc5ccccc5[nH]4)cc3)cc2)CC(C)O1.O=C(O)C(F)(F)F (stereo not drawn) [TCMDC-133828],-35.16,
CN1CCC(OC(=O)c2cc3cc(-c4ccccc4)ccc3n2S(=O)(=O)c2ccccc2)CC1 [TCMDC-139104],88.58,
COc1cc(C(=O)NC2CCN(Cc3ccccc3)CC2)ccc1-c1cc2cc(Cl)c(Cl)cc2[nH]1 [TCMDC-141286],1.884,
COc1cccc(CCNC(C)Cc2ccc(OCCCCOc3ccccc3)cc2)c1 (stereo not drawn) [TCMDC-140020],127.9,
COc1ccc2ncc(F)c([C@H](O)CN3CCC(NCc4cc5c(cn4)OCCO5)CC3)c2c1 [TCMDC-135296],-10.65,
O=C(Nc1cccc(N2CCC(NCc3cnn(-c4cccc(F)c4)c3)CC2)c1)c1ccncc1 [TCMDC-124666],1.522,
COc1cc(C)ccc1N1CCN(CCCCNC(=O)c2ccc(NC(=O)c3ccc(Cl)cc3)cc2)CC1 [TCMDC-138374],-7.22,
O=c1c2ccccc2nc(/C=C/c2ccc([N+](=O)[O-])cc2)n1-c1ccccn1 [TCMDC-125664],33.94,
CC(=O)Nc1ccc(C(=O)Nc2cccc(-c3cccc(-c4nc5ccc(C(F)(F)F)cc5[nH]4)c3)c2)cn1 [TCMDC-136828],75.79,

SMILES,% Inhibition [%],% Inhibition (% Inhibition) [%]
Cc1cc(C)c(C(=O)Nc2ccc3nc(C)cc(N)c3c2)c(C)c1 [TCMDC-139379],-0.864,
O=C(CCCc1ccccc1)Nc1cccc(N2CCC(N3CCN(c4ccccc4O)CC3)CC2)c1 [TCMDC-124664],-59.43,
CC1(C)N=C(N)N=C(N)N1OCc1cc(Cl)cc2c1OCOC2 [TCMDC-131577],12.67,
Cc1ccc(NC(=O)C2CCC2)cc1-c1ccc(C(=O)NCC2CC2)cc1 [TCMDC-138709],-25.69,
CN(C)c1cc(NC(=O)Nc2ccccc2)c2ccccc2n1 [TCMDC-123521],30.25,
O=C(Nc1ccsc1)Nc1cccc(-c2ccc(-c3nc4ccc(C(F)(F)F)cc4[nH]3)cc2)c1 [TCMDC-133210],-6.282,
CC(C)(C)c1cc(C(=O)N2CCN(c3cnccn3)CC2)n(Cc2ccccc2)n1 [TCMDC-133778],6.708,
COc1ccc(NC(=O)Nc2ccc(-c3ccncc3)c(C(F)(F)F)c2)cc1N1CCN(C)CC1 [TCMDC-139213],-9.659,
COc1ccc(NC(=O)NC2CCN(CCCCCNC(=O)/C=C/c3ccc(Cl)c(Cl)c3)CC2)cc1 [TCMDC-135709],-22.99,
COc1ccc2nccc([C@@H](O)CN3CCC(NCc4ccc5c(c4)sc(=O)n5C)CC3)c2c1 [TCMDC-141149],-6.737,
CCNc1cc(C(=O)N[C@@H](Cc2ccccc2)[C@H](O)CNC2CCCCC2)cc(N2CCCCS2(=O)=O)c1 [TCMDC-134676],26.1,
CC(C)NCc1ccc(-c2cccc(CN3CCC(c4ccccc4)CC3)c2)c(C(=O)NCC2CCCCC2)c1 [TCMDC-134701],29.45,
C/C=C1/CN2CC[C@H]1C[C@H]2[C@H](O)c1ccnc2ccc(OC)cc12 [TCMDC-138265],0.1494,
Cc1[nH]c2ccccc2c1C1CCN(CCCCNC(=O)c2ccc(-c3ccc(C#N)cc3)cc2)CC1 [TCMDC-138808],60.39,
Cl.c1ccc(CN2CCN(CCNc3c4ccccc4nc4ccccc34)CC2)cc1 [TCMDC-137571],58.89,
CN(Cc1cnc2nc(N)nc(N)c2n1)c1ccc(C(=O)N[C@@H](CCC(=O)O)C(=O)O)cc1 [TCMDC-125858],-8.966,
COc1ccc(-c2cccc(NC(=O)c3cccc(Cl)c3)c2)cc1CN1CCCN(C)CC1 [TCMDC-132614],-18.61,
O=C(/C=C/c1ccc(Cl)c(Cl)c1)NC1CCC(CN2CCC(c3c[nH]c4ccccc34)CC2)CC1 (stereo not drawn) [TCMDC-139447],56.58,
O=S(=O)(c1ccc2ccccc2c1)N1CCCN(Cc2ccc(OCCCN3CCCCC3)cc2)CC1 [TCMDC-141721],52.58,
CC1(C)N=C(N)N=C(N)N1c1cccc(Cl)c1 [TCMDC-123960],45.27,
CC1(C)N=C(N)N=C(N)N1OCCSc1ccccc1 [TCMDC-131670],-8.546,
COc1ccc(C(=O)N[C@@H](CC(C)C)C(=O)NC2CC[C@@H](C)N(C(=O)Nc3ccc(Cl)cc3)CC2=O)cc1OCCN1CCOCC1 (stereo partly drawn) [TCMDC-134276],-74.97,
CCCCCN1CCCC1CNS(=O)(=O)c1ccc(C(=O)Nc2ccc(C(F)(F)F)cc2)cc1 (stereo not drawn) [TCMDC-133682],-15.48,
